Measured values: PubChem BioAssay (NCI)
Compounds without any hit were thinned out: in the full panel of roughly 79,000, 15% have a hit. Calls of active or inactive are those of the source. Rule as the data show it: active = growth inhibition above about 70%; inactive = the rest.

Assays:
[1] = NCI Yeast Anticancer Drug Screen. Data for the rad52 strain (AID 147);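 also: 0% = growth of vehicle-treated control cultures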; conditions: S. cerevisiae rad52 mutant growth inhibition, hits give high values
Outline: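 Growth of repair-deficient yeast cells was compared between compound-treated and vehicle-treated cultures to give percent inhibition.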

[2] = NCI Yeast Anticancer Drug Screen. Data for the wt1 strain (AID 149);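 also: 0% = growth of vehicle-treated wt1 cultures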; conditions: S. cerevisiae wt1 strain (SPY 50644) growth inhibition, hits give high values
Outline: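 Measured: growth of wt1 yeast under compound versus vehicle treatment, reported as inhibition.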

[3] = NCI Yeast Anticancer Drug Screen. Data for the rad50EPP+ strain (AID 151);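 also: 0% = growth of vehicle-treated control cultures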; conditions: S. cerevisiae rad50 mutant strain, hits give high values
Outline: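 Measured: growth inhibition of rad50EPP+ yeast. Reference: vehicle-treated controls. Screen uses strains with defined genetic alterations in DNA damage repair or cell cycle control.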

[4] = NCI Yeast Anticancer Drug Screen. Data for the mgt1 strain (AID 153); conditions: S. cerevisiae mgt1 mutant growth inhibition, hits give high values
Outline: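 Compounds were applied to mgt1 mutant yeast, and growth was then compared against vehicle-treated control cultures to give percent inhibition.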

[5] = NCI Yeast Anticancer Drug Screen. Data for the rad50 strain (AID 155);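 also: 0% = growth of vehicle-only cultures of the same strain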; conditions: S. cerevisiae rad50 strain growth inhibition, hits give high values
Outline: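 Growth of the mutant yeast was measured after compound exposure and referenced to vehicle-treated cultures.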

[6] = NCI Yeast Anticancer Drug Screen. Data for the mec2-1 strain (AID 157); conditions: S. cerevisiae mec2-1 strain, hits give high values
Outline: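 Compounds were applied to mec2-1 yeast cells. Their growth was then compared with that of vehicle-treated cultures to give growth inhibition.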

[7] = NCI Yeast Anticancer Drug Screen. Data for the rad14 strain (AID 159);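 also: 0% = growth of vehicle-treated control cultures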; conditions: S. cerevisiae rad14 strain growth inhibition, hits give high values
Outline: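 Here, inhibition of yeast growth was measured after compound exposure, using a strain with a genetic defect in DNA damage repair and vehicle-treated cultures as the reference.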

[8] = NCI Yeast Anticancer Drug Screen. Data for the sgs1 mgt1 strain (AID 161);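 also: 0% = growth of cultures given vehicle only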; conditions: S. cerevisiae sgs1 mgt1 strain, hits give high values
Outline: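 Yeast cells carrying a defined DNA-repair defect were exposed to test compounds. Growth inhibition was measured relative to vehicle-treated controls.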

[9] = NCI Yeast Anticancer Drug Screen. Data for the CLN2oe strain (AID 163);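 also: 0% = growth of vehicle-only control cultures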; conditions: S. cerevisiae CLN2oe strain, hits give high values
Outline: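 Cells of an engineered yeast line with disturbed cell-cycle regulation are treated with compound. Inhibition of growth is then calculated relative to the vehicle-treated reference.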

[10] = NCI Yeast Anticancer Drug Screen. Data for the cln2 rad14 strain (AID 165);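 also: 0% = growth equal to vehicle treated cultures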; conditions: S. cerevisiae cln2 rad14 strain, hits give high values
Outline: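 Strain: cln2 rad14 yeast, altered in cell cycle control and DNA damage repair. Read-out: growth inhibition vs vehicle.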

[11] = NCI Yeast Anticancer Drug Screen. Data for the bub3 strain (AID 167); conditions: S. cerevisiae bub3 mutant strain, hits give high values
Outline: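 Whole-cell yeast assay. The mutant strain was incubated with compounds, and growth inhibition was determined by comparison with vehicle-treated cells.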

[12] = NCI Yeast Anticancer Drug Screen. Data for the wt2 strain (AID 169);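 also: 0% = growth of vehicle-treated yeast cultures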; conditions: S. cerevisiae wt2 strain growth inhibition, hits give high values
Outline: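 Growth of compound-treated yeast is measured and expressed as inhibition relative to vehicle-only controls.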

[13] = NCI Yeast Anticancer Drug Screen. Data for the mlh1 strain (AID 171);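 also: 0% = growth of vehicle-treated control cultures of the same strain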; conditions: S. cerevisiae mlh1 strain growth inhibition, hits give high values
Outline: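 Test agents were incubated with yeast bearing a defined DNA damage repair or cell cycle control alteration; values are growth inhibition normalised to vehicle-treated cultures.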

[14] = NCI Yeast Anticancer Drug Screen. Data for the sgs1 strain (AID 173);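 also: 0% = growth of vehicle-only control cultures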; conditions: S. cerevisiae sgs1 mutant, hits give high values
Outline: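 Strain with an altered DNA repair or cell cycle pathway exposed to compound. Growth then measured. Value = inhibition versus vehicle control.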

[15] = NCI Yeast Anticancer Drug Screen. Data for the mlh1 rad18 strain (AID 175); conditions: S. cerevisiae mlh1 rad18 strain growth inhibition, hits give high values
Outline: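 A repair-deficient yeast strain is exposed to test compound, and growth is scored relative to vehicle-treated controls.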

[16] = NCI Yeast Anticancer Drug Screen. Data for the rad18 strain (AID 177); conditions: S. cerevisiae rad18 mutant growth inhibition, hits give high values
Outline: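 DNA-repair-defective yeast; compound treatment; growth inhibition scored against vehicle.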

[17] = at 5.0 µM (retest, dose inferred, filed as 0.5)
[18] = at 50.0 µM (retest, dose inferred, filed as 5.0)

Measured: growth inhibition

CCc1ncnc2cc(OCC3CO3)c(OC)cc12 (stereo unspecified)
active: [1]; at 33.0 µM 82% | [1]; at 100.0 µM 87% | [3]; at 100.0 µM 74% | [5]; [17] 72% | [5]; at 11.0 µM 72% | [5]; at 33.0 µM 85% | [5]; [18] 92% | [5]; at 50.0 µM 84.3% | [5]; at 100.0 µM 91% | [6]; at 33.0 µM 75% | [6]; [18] 92% | [6]; at 50.0 µM 89.4% | [6]; at 100.0 µM 91% | [7]; at 33.0 µM 85% | [7]; at 100.0 µM 94% | [8]; [17] 79% | [8]; [18] 93% | [8]; at 50.0 µM 82.7% | [10]; [18] 79% | [10]; at 50.0 µM 79.1% | [12]; at 100.0 µM 72% | [14]; at 11.0 µM 70% | [14]; at 33.0 µM 82% | [14]; at 100.0 µM 91% | [15]; [17] 90% | [15]; [18] 95% | [15]; at 50.0 µM 81.2% | [16]; at 1.2 µM 73% | [16]; at 3.7 µM 84% | [16]; at 11.0 µM 92% | [16]; at 33.0 µM 91% | [16]; at 100.0 µM 93%
inactive: [1]; at 1.2 µM 7% | [1]; at 3.7 µM 46% | [1]; at 11.0 µM 66% | [2]; at 1.2 µM -9% | [2]; at 3.7 µM 8% | [2]; at 11.0 µM 3% | [2]; at 33.0 µM 6% | [2]; at 100.0 µM 20% | [3]; at 1.2 µM 8% | [3]; at 3.7 µM 31% | [3]; at 11.0 µM 31% | [3]; at 33.0 µM 47% | [4]; at 1.2 µM -14% | [4]; at 3.7 µM -8% | [4]; at 11.0 µM -3% | [4]; at 33.0 µM 22% | [4]; at 100.0 µM 48% | [5]; at 1.2 µM 23% | [5]; at 3.7 µM 44% | [6]; at 1.2 µM 2% | [6]; at 3.7 µM 6% | [6]; [17] 26% | [6]; at 11.0 µM 22% | [7]; at 1.2 µM 0% | [7]; at 3.7 µM 1% | [7]; at 11.0 µM 46% | [9]; at 1.2 µM 20% | [9]; at 3.7 µM 15% | [9]; at 11.0 µM 27% | [9]; at 33.0 µM 30% | [9]; at 100.0 µM 52% | [10]; [17] 17% | [11]; at 1.2 µM 17% | [11]; at 3.7 µM -7% | [11]; [17] 10% | [11]; at 11.0 µM 2% | [11]; at 33.0 µM 12% | [11]; [18] 47% | [11]; at 50.0 µM 17.9% | [11]; at 100.0 µM 43% | [12]; at 1.2 µM -26% | [12]; at 3.7 µM -15% | [12]; at 11.0 µM -14% | [12]; at 33.0 µM 13% | [13]; at 1.2 µM -4% | [13]; at 3.7 µM -6% | [13]; at 11.0 µM 9% | [13]; at 33.0 µM 14% | [13]; at 100.0 µM 61% | [14]; at 1.2 µM 31% | [14]; at 3.7 µM 53%

COc1ccc2nc3c([N+](=O)[O-])ccc(NCCN(C)C)c3c(NCCN(C)C)c2c1
inactive: [1]; at 1.2 µM 15% | [1]; at 3.7 µM 10% | [1]; at 11.0 µM 26% | [1]; at 33.0 µM 28% | [1]; at 100.0 µM 23% | [2]; at 1.2 µM -3% | [2]; at 3.7 µM -3% | [2]; at 11.0 µM -3% | [2]; at 33.0 µM -2% | [2]; at 100.0 µM 0% | [3]; at 1.2 µM 0% | [3]; at 3.7 µM 3% | [3]; at 11.0 µM 1% | [3]; at 33.0 µM 5% | [3]; at 100.0 µM 14% | [4]; at 1.2 µM 0% | [4]; at 3.7 µM 2% | [4]; at 11.0 µM 1% | [4]; at 33.0 µM 1% | [4]; at 100.0 µM 2% | [5]; at 1.2 µM -1% | [5]; at 3.7 µM 0% | [5]; [17] 16% | [5]; at 11.0 µM 0% | [5]; at 33.0 µM 2% | [5]; [18] 33% | [5]; at 50.0 µM 26.9% | [5]; at 100.0 µM 12% | [6]; at 1.2 µM -1% | [6]; at 3.7 µM -4% | [6]; [17] 15% | [6]; at 11.0 µM -5% | [6]; at 33.0 µM 0% | [6]; [18] 17% | [6]; at 50.0 µM 35% | [6]; at 100.0 µM 3% | [7]; at 1.2 µM -2% | [7]; at 3.7 µM -3% | [7]; at 11.0 µM -3% | [7]; at 33.0 µM -4% | [7]; at 100.0 µM 1% | [8]; [17] -2% | [8]; [18] 14% | [8]; at 50.0 µM 3.95% | [9]; at 1.2 µM -5% | [9]; at 3.7 µM -1% | [9]; at 11.0 µM 1% | [9]; at 33.0 µM -5% | [9]; at 100.0 µM -5% | [10]; [17] 29% | [10]; [18] 61% | [10]; at 50.0 µM 62.4% | [11]; at 1.2 µM -3% | [11]; at 3.7 µM -7% | [11]; [17] 14% | [11]; at 11.0 µM 1% | [11]; at 33.0 µM -3% | [11]; [18] -1% | [11]; at 50.0 µM 20.4% | [11]; at 100.0 µM -3% | [12]; at 1.2 µM -3% | [12]; at 3.7 µM 0% | [12]; at 11.0 µM -1% | [12]; at 33.0 µM -1% | [12]; at 100.0 µM -2% | [13]; at 1.2 µM -1% | [13]; at 3.7 µM -2% | [13]; at 11.0 µM -1% | [13]; at 33.0 µM -1% | [13]; at 100.0 µM 1% | [14]; at 1.2 µM 3% | [14]; at 3.7 µM 6% | [14]; at 11.0 µM 2% | [14]; at 33.0 µM 2% | [14]; at 100.0 µM 2% | [15]; [17] -7% | [15]; [18] 24% | [15]; at 50.0 µM -21.4% | [16]; at 1.2 µM 6% | [16]; at 3.7 µM 6% | [16]; at 11.0 µM 7% | [16]; at 33.0 µM 1% | [16]; at 100.0 µM -6%
